In assay [1] the test system is XIP peptide (Xip251-270) binding. Nature of the assay: XIP fragment 251-270 binding compounds – biochemical, small-molecule microarray, fluorescence 635/667 nm, 0.1 µg/mL protein, primary screen (AID 1182). As to conditions: fluorescent protein binding, 635 nm, higher = more signal, called active from +8 up or from −8 down.
For another assay, the system named is XIP peptide (Xip251-270). Nature of the assay: compounds binding XIP fragment 251-270 – biochemical, small-molecule microarray, fluorescence 635/667 nm, 0.5 µg/mL protein, primary screen (AID 1183). The settings on record: fluorescence 635 nm, higher = more signal.
The nature of assay [2]: blood-stage malaria parasite viability loss – strain 3D7, DAPI fluorescence, 100 nL, primary screen (AID 1184).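 Note: parasites grown inside human red blood cells in medium with human serum.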 As to conditions: P. falciparum 3D7 growth, 3 d, higher = more signal.
In assay [3] the target is Homeobox protein Hox-A13 (Mus musculus) (UniProt Q62424). The assay can be described thus: disruptors of Hoxa13 oligonucleotide interaction – biochemical, fluorescence polarization, labeled oligonucleotide, primary screen (AID 1185). The settings on record: Hoxa13:DNA binding, 15 min, higher = more signal, called active from +8 up or from −8 down. A general note: Fluorescence polarisation rises when a labelled molecule tumbles more slowly, as on binding a larger partner.

Assay [4] can be described thus: blockers of DNA damage checkpoint Chk1 activation – imaging, HeLa, hydroxyurea, phospho-Chk1 antibody, percent positive cells, primary screen (AID 1186). As to conditions: hydroxyurea-induced phospho-Chk1 immunofluorescence imaging, higher = more signal.
Assay [5] can be described thus: blockers of DNA damage checkpoint Chk1 activation – imaging, HeLa, hydroxyurea, phospho-Chk1 nuclear intensity, primary screen (AID 1187). As to conditions: hydroxyurea-induced phospho-Chk1 immunofluorescence imaging, higher = more signal.

Active and inactive are the calls of the source. Unless noted, the rule behind the calls is not given here.

Chain of Homeobox protein Hox-A13 (Mus musculus) (Q62424 whole entry, looked up): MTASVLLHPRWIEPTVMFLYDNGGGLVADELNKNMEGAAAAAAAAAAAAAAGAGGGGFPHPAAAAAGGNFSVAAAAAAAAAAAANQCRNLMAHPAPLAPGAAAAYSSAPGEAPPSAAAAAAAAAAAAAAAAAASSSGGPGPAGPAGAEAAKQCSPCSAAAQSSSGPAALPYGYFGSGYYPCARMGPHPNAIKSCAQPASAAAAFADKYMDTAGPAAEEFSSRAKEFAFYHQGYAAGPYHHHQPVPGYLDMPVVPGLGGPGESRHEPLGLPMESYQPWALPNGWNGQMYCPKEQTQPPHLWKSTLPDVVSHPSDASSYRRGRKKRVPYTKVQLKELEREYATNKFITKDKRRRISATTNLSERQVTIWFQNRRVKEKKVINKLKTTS

Take `O=C1O[C@H](c2ccccc2)[C@H](c2ccccc2)N2[C@H]1[C@@H](C(=O)NC[C@H](O)c1ccccc1)[C@]1(C(=O)Nc3ccc(C#CC4=CCCCC4)cc31)[C@H]2c1ccc(O)cc1`: the composite z-score was 0.447 (inactive) in assay [1] and 0.766 in the assay on XIP peptide (Xip251-270). Besides, the z-score in assay [2] is -1.53; in assay [3], 0.685 (inactive); in assay [4], 0.577 (inactive); in assay [5] it was 1.25 (inactive).
Regarding `Cc1cc(C)c(C(O)C2C=CC3C(=O)NC(=O)C3N2Nc2ccccn2)c(C)c1` (stereo not given), the composite z-score in assay [1] was 0.702 (inactive); with XIP peptide (Xip251-270), 0.103. For the same compound, the z-score in assay [2] is -0.261; in assay [3], -3.34 (inactive); in assay [4], 0.321 (inactive); in assay [5] it was -0.0098 (inactive).
In the case of `C=CCC(OC(C)=O)[C@@H]1[C@@H](N(Cc2cc3ccccc3o2)C(=O)c2cccc3ccccc23)c2cc(OCCCO)ccc2N1C(=O)Cc1ccc(OC)cc1` (stereo not given in full), the composite z-score in assay [1] was 0.1 (inactive); with XIP peptide (Xip251-270) it was -0.208. Besides, the z-score in assay [2] is -2.37; in assay [3], -3.31 (inactive); in assay [4], 0.821 (inactive); in assay [5] it was 0.775 (inactive).
As to `C=C(CCCC)/C(=C/C[C@H](OC(C)=O)c1ccc(CO)o1)c1cc(C(=O)OC)ccc1OC`, the composite z-score was 0.485 (inactive) in assay [1] and 0.73 in the assay on XIP peptide (Xip251-270). In addition, the z-score in assay [2] was -1.52; in assay [3] it was -4.44 (inactive); in assay [4], -0.92 (inactive); in assay [5] it was -0.469 (inactive).
With `C=CCC(OC(C)=O)[C@@H]1[C@@H](N(Cc2ccc(-c3ccccc3)cc2)C(=O)c2ccc(C)cc2)c2cc(OCCCO)ccc2N1C(=O)Cc1ccc(OC)cc1` (stereo not given in full), the composite z-score in assay [1] is 0.0129 (inactive); in the assay with XIP peptide (Xip251-270) it was 0.703. In addition, the z-score is -1.18 in assay [2], -0.664 (inactive) in assay [3], -0.793 (inactive) in assay [4] and -0.677 (inactive) in assay [5].
Regarding `Cc1ccc(S[C@]2(C(=O)NCC(C)C)CC(=O)N(Cc3ccccc3)[C@@H]2c2ccc(CO)cc2)cc1`, the results for the composite z-score (in assay [1]; in the assay with XIP peptide (Xip251-270)) were 1.34 (inactive) and 0.404, respectively. Besides, the z-score was -0.894 in assay [2], -2.95 (inactive) in assay [3], 0.306 (inactive) in assay [4] and -0.141 (inactive) in assay [5].
With `COc1cc(CO)cc(I)c1O[C@H]1C=C(C(=O)NCCO)C[C@@H](N(CCc2cccc(F)c2)C(=O)CCC2CCCC2)[C@@H]1O`, the composite z-score in assay [1] is 0.131 (inactive); in the assay with XIP peptide (Xip251-270) it was 0.65. The z-score in assay [2] is -2.18; in assay [3] it was -6.89 (inactive); in assay [4], 0.624 (inactive); in assay [5], 0.824 (inactive).
`COc1ccc(C(=O)Nc2cccc(CN3C(=O)[C@@]4(O[C@@H](CCn5cc([C@H](O)c6ccccc6)nn5)[C@H]([Si](C)(C)c5ccc(OC)cc5)[C@H]4C)c4ccccc43)c2)cc1`: the composite z-score in assay [1] is 0.0252 (inactive); with XIP peptide (Xip251-270), 0.575. In addition, the z-score in assay [2] is -2.31; in assay [3], 0.472 (inactive); in assay [4], -0.694 (inactive); in assay [5], -1.14 (inactive).
`O=c1cccc(-c2ccccc2)o1`: the composite z-score in assay [1] was -0.724 (inactive); in the assay with XIP peptide (Xip251-270), 0.765. The z-score was 0.495 in assay [2], -1.85 (inactive) in assay [3], 0.403 (inactive) in assay [4] and 0.0838 (inactive) in assay [5].
Regarding `Cc1ccc(N2C(=O)c3ccccc3[C@@H](C(=O)NC(C)C)[C@@H]2c2ccc(CO)cc2)nc1`, the composite z-score in assay [1] is 0.262 (inactive); with XIP peptide (Xip251-270), 0.82. Further, the z-score was 0.679 in assay [2], -1.68 (inactive) in assay [3], 0.364 (inactive) in assay [4] and 0.43 (inactive) in assay [5].
For the compound `CC(=O)N1Cc2ccccc2C[C@@]2(N=C(c3ccc(OCCCO)cc3)O[C@H]2c2ccccc2)C1=O`, the composite z-score in assay [1] is 1.11 (inactive); with XIP peptide (Xip251-270), 0.887. For the same compound, the z-score in assay [2] was -2.24; in assay [3] it was -3.3 (inactive); in assay [4] it was -0.662 (inactive); in assay [5] it was -0.681 (inactive).
Regarding `CCOC1=C2C(c3ccc(C)cc3)N(S(=O)(=O)c3ccc(C)cc3)CC2n2c(=O)n(-c3ccccc3)c(=O)n2C1` (stereo not given), the composite z-score in assay [1] was 0.346 (inactive); in the assay on XIP peptide (Xip251-270), 0.846. Also, the z-score in assay [2] is -0.102; in assay [3], -0.865 (inactive); in assay [4], -0.562 (inactive); in assay [5] it was 0.0267 (inactive).
For `[N-]=[N+]=Nc1ccccc1C[C@]1(C(=O)N2CCCCC2)N=C(c2ccc(OCCCO)cc2)O[C@H]1c1ccccc1N=[N+]=[N-]`, the composite z-score is 1.01 (inactive) in assay [1] and 0.659 in the assay with XIP peptide (Xip251-270). For the same compound, the z-score in assay [2] was -2.34; in assay [3] it was -1.63 (inactive); in assay [4], -0.0268 (inactive); in assay [5], 0.205 (inactive).
Take `NC(=O)NCC#Cc1ccc2c(c1)[C@]1(C(=O)N2)[C@H](c2ccccc2OCCO)N2[C@H](c3ccccc3)[C@H](c3ccccc3)OC(=O)[C@H]2[C@@H]1C(=O)N1CCCCCCC1`: the composite z-score in assay [1] was 0.909 (inactive); with XIP peptide (Xip251-270) it was 0.633. The z-score in assay [2] was -2.04; in assay [3] it was 3.45 (inactive); in assay [4], 0.264 (inactive); in assay [5], 0.69 (inactive).
With `COCC1C2CC[C@H]3C(OCc4ccc(F)cc4C(F)(F)F)OC[C@]4(C)[C@H]3C2=C(CN4C(=O)OC(C)(C)C)[C@H](C)C1COC` (stereo not given in full), the composite z-score was 1.84 (inactive) in assay [1] and 0.761 with XIP peptide (Xip251-270). Moreover, the z-score in assay [2] is -1.06; in assay [3], -3 (inactive); in assay [4], -0.43 (inactive); in assay [5], -0.0765 (inactive).
Turning to `COc1ccc([Si](C)(C)[C@H]2[C@H](CC(=O)N3CCC[C@H]3CO)O[C@@]3(C(=O)N(Cc4cccc(N5CCC5=O)c4)c4ccccc43)[C@@H]2C)cc1`, the composite z-score in assay [1] is 0.185 (inactive); with XIP peptide (Xip251-270) it was 0.543. The z-score is -2.04 in assay [2], -3.58 (inactive) in assay [3], 0.307 (inactive) in assay [4] and 0.429 (inactive) in assay [5].
On to `COCCOC(=O)N1C(=O)[C@@]2(c3cc(C#Cc4ccc(OC)cc4)ccc31)[C@H](C(N)=O)[C@H]1C(=O)O[C@H](c3ccccc3)[C@H](c3ccccc3)N1[C@@H]2c1ccc(O)cc1`, for which the composite z-score was -0.0197 (inactive) in assay [1] and 0.0645 with XIP peptide (Xip251-270). Besides, the z-score is -1.69 in assay [2], 2.03 (inactive) in assay [3], -0.0863 (inactive) in assay [4] and 0.243 (inactive) in assay [5].
As to `O=C1OCC=C[C@H]2OC34C=CCN(Cc5ccccc5)C(=O)[C@H]3N(CCCO)C(=O)[C@@H]4[C@@H]12` (stereo not given in full), the values for the composite z-score (in assay [1]; in the assay with XIP peptide (Xip251-270)) were 1.09 (inactive) and 0.212, respectively. Further, the z-score in assay [2] was -1.89; in assay [3], -4.31 (inactive); in assay [4] it was -1.44 (inactive); in assay [5], -0.938 (inactive).
Regarding `C=CCNC(=O)[C@H]1[C@@H]2C(=O)O[C@@H](c3ccccc3)[C@@H](c3ccccc3)N2[C@@H](c2ccc(OCCO)cc2)[C@]12C(=O)N(C(=O)OCCOC)c1ccc(C#CC3(O)CCCCCC3)cc12`, the values for the composite z-score (in assay [1]; with XIP peptide (Xip251-270)) were 0.404 (inactive) and 0.735, respectively. The z-score is -1.91 in assay [2], -0.675 (inactive) in assay [3], -0.124 (inactive) in assay [4] and -0.0954 (inactive) in assay [5].
As to `C=C(COC)/C(=C/C[C@H](OC(C)=O)c1ccccc1OCCO)c1cnc2ccccc2c1`, the composite z-score was 0.384 (inactive) in assay [1] and 0.0219 with XIP peptide (Xip251-270). In addition, the z-score was -2.82 in assay [2], -5.24 (inactive) in assay [3], 0.134 (inactive) in assay [4] and 0.19 (inactive) in assay [5].
For `CN(C)CCCCNC(=O)[C@@H]1C[C@@H]2C(=O)N[C@@H](CCCCN)C(=O)N2[C@@H]1c1cccc(OCCO)c1`, the composite z-score in assay [1] is 0.388 (inactive); in the assay on XIP peptide (Xip251-270) it was 0.566. The z-score is -0.114 in assay [2], -3.47 (inactive) in assay [3], -0.833 (inactive) in assay [4] and -0.838 (inactive) in assay [5].
With `[N-]=[N+]=NCc1ccccc1C[C@]1(C(N)=O)N=C(c2ccc(OCCCO)cc2)O[C@H]1c1ccccc1N=[N+]=[N-]`, the composite z-score in assay [1] is 2.56 (inactive); in the assay with XIP peptide (Xip251-270) it was 0.664. The z-score is -2.06 in assay [2], -4.7 (inactive) in assay [3], -0.118 (inactive) in assay [4] and -0.0296 (inactive) in assay [5].
In the case of `COCCn1c(C(=O)N(C)C)cc2c1C[C@H]1CN(C(=O)c3ccccc3)[C@@](Cc3ccc(F)cc3)(C(=O)OC)[C@@H]21`, the composite z-score in assay [1] is 0.112 (inactive); with XIP peptide (Xip251-270) it was 0.0743. Moreover, the z-score in assay [2] was -0.292; in assay [3], -4.93 (inactive); in assay [4], 0.562 (inactive); in assay [5] it was 0.478 (inactive).
In the case of `CN(C)CCCN1C(=O)[C@@]2(c3ccc([N+](=O)[O-])cc3)CC(=O)N(C3CCCCC3)[C@@H]2c2ccc(CO)cc21`, the composite z-score in assay [1] is -0.157 (inactive); with XIP peptide (Xip251-270), -0.0092. The z-score was 0.615 in assay [2], -0.595 (inactive) in assay [3], -0.659 (inactive) in assay [4] and -0.648 (inactive) in assay [5].
As to `COC(=O)[C@@]1(Cc2ccc(OC)cc2)[C@H]2c3cc(C(=O)N4CCCC4)n(CCc4ccccn4)c3C[C@H]2CN1C(=O)c1ccccc1`, the composite z-score in assay [1] is 0.679 (inactive); with XIP peptide (Xip251-270), 0.864. Moreover, the z-score in assay [2] was -1.77; in assay [3], -5.3 (inactive); in assay [4] it was -0.235 (inactive); in assay [5] it was -0.224 (inactive).

The record behind these values is PubChem BioAssay.
